Each structure is given as a SMILES string. Inconclusive results are not listed. Activity calls are given as the source filed them. The calls were made as follows: active = hit-call score of the fitted dose curve at least 0.9, where 1 is the maximum; inconclusive = response in the unintended direction; inactive = score below 0.9.

Ten molecules from PubChem BioAssay (EPA / NIEHS) can be followed below.

The assay can be described thus: CCTE_Deisenroth_AIME_384WELL_CTox_Inactive: Cytotoxicity Assessment (CTOX) in CCTE's 384-well Estrogen Receptor Transactivation Assay without AIME metabolic competence (metabolism negative), Deisenroth Lab (AID 2284039).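 Also: cell viability via live-cell protease substrate cleaved to fluorescent probe; cells exposed 24 h to medium preincubated 2 h with alginate-water beads without S9; loss of fluorescence signal means loss of viability.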 How it is done: CCTE_Deisenroth_AIME_384WELL (AIME metabolism assay) is a cell-based, single-readout assay that uses VM7Luc4E2, a human mammary gland/breast cell line, with measurements taken at 24 hour after chemical dosing in a 384-well plate.CCTE_Deisenroth_AIME_384WELL_CTox_Inactive is one of four assay components measured or calculated from the CCTE_Deisenroth_AIME_384WELL assay. It is designed to make measurements of a protease substrate, a type of viability indicator, as detected with substrate cleavage to a fluorescent probe in living cells.CCTE_Deisenroth_AIME_384WELL_CTox_Inactive is a component of the CCTE_Deisenroth_AIME_384WELL assay that measures the effect of retroftting the VM7Luc ERTA assay with the Alginate Immobolization of Metabolic Enzymes (AIME) metabolism method. AIME is optimized to impart phase I hepatic metabolism using phenobarbital/beta-naphthoflavone induced hepatic S9 from male Sprague Dawley rats. Parent chemicals are incubated for 2 hours in the AIME assay prior to transfer to the VM7Luc ERTA assay plate. […] This endpoint evaluates cytotoxicity in metabolism negative mode. Using a type of flourescent probe in VM7Luc cells, loss-of-signal activity can be used to understand loss of viability. This assay endpoint, CCTE_Deisenroth_AIME_384WELL_CTox_Inactive, was analyzed with bidirectional fitting in the ERTA assay.
The AIME procedure consists of a preparative "pre-stamping" step using a barium chloride/poly-L-lysine (PLL) solution followed by "stamping" the lid in alginate-hepatic S9 (metabolism positive) or alginate-water (metabolism negative) to form microspheres. Once stamping is completed, the AIME lids are placed in duplicate microplates (metabolism positive or negative) containing chemical solutions and incubated for two hours to facilitate metabolic reactions. The conditioned medium, containing parent chemical or metabolites, is then transferred to the cell-based VM7Luc Estrogen Receptor Transactivation Assay (ERTA) for 24 hours. A typical experimental design tests a 10-point concentration series (0.002 - 200 uM) for 8 compounds (96-well format)1 or 32 compounds (384-well format)2 in single technical replicate. AIME assay controls include trans-stilbene (bioactivated control) and ethylparaben (bioinactivated control). ERTA assay plate controls include 17-beta estradiol (positive control) and DMSO (solvent control). Experiments typically comprise a minimum of four experimental replicates (n=4).
As to `CSC(=O)c1cccc2nnsc12`, the molecule was classed as inactive.

`CC(=O)[C@H]1CC[C@H]2[C@@H]3CCC4=CC(=O)CC[C@]4(C)[C@H]3CC[C@]12C`: the AC50 (as a rule, the midpoint of the concentration-response curve, whichever way the signal moves) was 27.4 µM (active).

For the molecule `c1ccc(Nc2ccccc2)cc1`, the molecule was called inactive.

On to `CCCOC(=O)NCCCN(C)C`, for which the outcome was inactive.

With `Cc1nn(C)c(Oc2ccccc2)c1C=NOCc1ccc(C(=O)OC(C)(C)C)cc1`, the molecule was classed as inactive.

For the molecule `CCCCOC(=O)C(C)Oc1ccc(Oc2ccc(C(F)(F)F)cn2)cc1` (stereo not given), the molecule was called inactive.

With `O=C(O)c1ccccc1`, the molecule was classed as inactive.

Turning to `c1ccc2[nH]c(-c3cscn3)nc2c1`, the molecule was called inactive.

`CCOC(=O)COc1cc(-n2ncc(C(F)(F)F)c(C)c2=O)c(F)cc1Cl`: the molecule was classed as inactive.

As to `O=C(c1ccc(O)cc1O)c1ccc(O)cc1O`, the result was inactive.
